In PubChem BioAssay:

biological target: Alpha-bungarotoxin (Bungarus multicinctus) (UniProt P60615); assay: alpha-bungarotoxin binders on microarray, profiling panel, artefact control for SMM control protein annotation, biochemical, small-molecule microarray, Alexa647 label, 635/667 nm fluorescence (AID 1117); conditions: alpha-BTX-A647 binding fluorescence, higher = more signal
Sequence (P60615 whole entry, looked up): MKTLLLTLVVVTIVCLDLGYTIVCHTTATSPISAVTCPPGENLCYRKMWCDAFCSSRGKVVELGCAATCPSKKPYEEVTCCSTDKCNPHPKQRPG

SMILES	composite z-score
C=CCNC(=O)[C@H]1[C@@H]2C(=O)O[C@@H](c3ccccc3)[C@@H](c3ccccc3)N2[C@@H](c2ccccc2OCCO)[C@]12C(=O)N(C(=O)OCCOC)c1ccc(C#CC3(O)CCCCCC3)cc12	0.996
CN1C(=O)C2C=CC(C(O)c3cccn3C)N(Nc3ccc([N+](=O)[O-])cc3[N+](=O)[O-])C2C1=O (centres undefined)	0.401
CCCCC(CC)C(O)C1C=CC2C(=O)N(c3ccccc3)C(=O)C2N1Nc1ccccc1F (centres undefined)	-0.176
COCCOC(=O)N1C(=O)[C@@]2(c3ccccc31)[C@H](C(=O)NC[C@H](O)c1ccccc1)[C@H]1C(=O)O[C@H](c3ccccc3)[C@H](c3ccccc3)N1[C@@H]2c1ccc(O)cc1	1.78
